AmpC no deterg: inhibitors of E. coli AmpC beta-lactamase without detergent | AID 485341 | Potency, µM (highest dose often 57.1 µM), most hits filed as inhibitors | P00811 | AmpC nitrocefin hydrolysis, absorbance 480 nm, 0.0001% Triton | actives 0.52% (n = 330,000); also: nearly all actives have a fitted effect of over 20% in size
Target sequence (P00811 whole entry, looked up): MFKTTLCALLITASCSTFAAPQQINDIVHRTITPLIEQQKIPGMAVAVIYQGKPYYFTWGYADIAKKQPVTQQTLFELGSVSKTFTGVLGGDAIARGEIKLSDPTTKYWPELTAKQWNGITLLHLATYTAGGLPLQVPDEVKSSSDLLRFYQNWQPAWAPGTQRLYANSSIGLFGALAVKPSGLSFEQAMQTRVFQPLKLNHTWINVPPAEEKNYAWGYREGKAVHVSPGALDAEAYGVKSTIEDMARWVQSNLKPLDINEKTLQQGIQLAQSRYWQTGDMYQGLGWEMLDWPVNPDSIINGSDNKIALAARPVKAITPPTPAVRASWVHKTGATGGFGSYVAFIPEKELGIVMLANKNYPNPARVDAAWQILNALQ
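20 mM phosphate pH 7.0 + 0.01% (detergent screen) or 0.0001% Triton X-100; 5.3 nM AmpC reagent; cpd preinc 15 min RT; nitrocefin (800 uM stock) to start; A480 q20 s × 4 min; Activity was normalised to no-enzyme and no-compound control wells.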
AmpC detergent: blocks E. coli AmpC beta-lactamase in detergent assay | AID 485294 | AmpC hydrolysis of nitrocefin, absorbance 480 nm, 0.01% Triton | P00811 | actives 0.041% (n = 370,000) | Potency, µM (highest dose often 114 µM), actives largely listed as inhibitors; also: nearly all actives have a fitted effect of over 25% in size
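AmpC (5.3 nM in the dispensed reagent) in 20 mM phosphate pH 7.0 with 0.01% (detergent screen) or 0.0001% Triton X-100 was preincubated with compounds for 15 min at room temperature. Nitrocefin was then added from an 800 uM solution, and hydrolysis was followed at 480 nm.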
Sm TGR inh: S. mansoni TGR enzyme inhibition; Potency, µM (top dose mostly 114 µM), hits mostly inhibitors; Q962Y6; AID 485364; actives 3% (n = 360,000); purified TGR, DTNB reduction, TNB absorbance 405 nm; also: nearly all actives have a fitted effect of over 60% in size
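First, TGR (20 nM dispensed) and NADPH were mixed with compound. Second, a 15 min room-temperature incubation followed. Third, further NADPH and then DTNB were added to start the reaction. Finally, TNB absorbance was monitored kinetically.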
SARS PLP yeast: inhibitors of SARS-CoV papain-like protease in yeast. Potency, µM (top dose mostly 32.9 µM), most hits filed as activators. AID 485353. actives 0.19% (n = 330,000). S. cerevisiae expressing SARS-CoV PLpro, growth rescue; calls by dose curve; also: nearly all actives have a fitted effect of over 55% in size
Pf growth 48h: P. falciparum growth inhibition at 48 hours (one generation); P. falciparum luciferase growth in erythrocytes, 48 h; Potency, µM (series often up to 28.7 µM), actives largely listed as inhibitors; actives 5.9% (n = 310,000)
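Firefly luciferase activity from engineered P. falciparum reports growth; inhibitors lower the luminescent signal. Cultures contained 2% hematocrit erythrocytes at 0.1% final parasitemia.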
Pf growth 96h: P. falciparum growth inhibition at 96 hours | P. falciparum luciferase reporter growth, 96 h | Potency, µM (series often up to 28.7 µM), hits mostly inhibitors | actives 6.9% (n = 320,000) | AID 504834
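Infected RBCs, 2% Hct / 0.05% parasitemia final; luciferase-reporter P. falciparum; cpd 96 h, 37 C, 5% CO2; luciferase detection reagent; luminescence.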
Each line names hits and unclear results; the compound was inactive in the other large screens. Hits are enriched below; roughly 12% of the tested compounds scored in any of these assays. Unless noted, calls follow the shape of the dose curve; as a rule, active = well fitted curve in the direction sought with a large enough effect; inconclusive = small, poorly fitted or top-dose-only effect, or another doubt; inactive = no such curve, though single readings can be large; an effect the other way counts as inactive or inconclusive.

O=C(NC1CCCCC1)NC1CC2CCC(C1)N2C(=S)NCc1ccco1 (configuration not stated)	none
O=C(CCNS(=O)(=O)c1ccc(Br)cc1)N1CCN(c2ccccc2O)CC1	Pf growth 48h 10.4µM, Pf growth 96h inconclusive
CCc1cc(C(=O)O)c(NC(=O)c2cc(OC)c(OC)c(OC)c2)s1	AmpC detergent inconclusive, Pf growth 48h inconclusive
COc1ccccc1N(CC(O)COc1ccccc1C)S(=O)(=O)c1ccccc1 (configuration not stated)	Pf growth 48h inconclusive, Pf growth 96h 10µM
Cc1cc(C)n(-c2ncnc3sc4c(c23)CC(C)CC4)n1 (configuration not stated)	AmpC detergent inconclusive, Pf growth 96h inconclusive
COc1cccc(OC)c1C(=O)O/N=C(\N)c1ccncc1	Pf growth 48h inconclusive, Pf growth 96h 12µM
O=C(/C=C/c1ccco1)NC(=S)Nc1ccc(C(=O)O)cc1	Sm TGR inh 7.1µM (no result: Pf growth 48h)
Cc1ccc(CN2CCc3nc(N4CCN(C)CC4)ncc3C2)s1	none (no result: AmpC no deterg, SARS PLP yeast, Pf growth 48h, Pf growth 96h)
CN=C1SC(C(=O)Nc2ccccc2Cl)CC(=O)N1c1ccc(OC(F)(F)Cl)cc1 (configuration not stated)	Pf growth 48h 10µM
Cc1ccc(S(=O)(=O)Nc2cc3c4c(c2)C(C)C(=O)N4CCC3)cc1 (configuration not stated)	Pf growth 48h 10.4µM, Pf growth 96h inconclusive
COc1cccc(NC(=O)C2C3CCC4C(CCC32)C4(Cl)Cl)c1 (configuration not stated)	AmpC no deterg inconclusive
CCn1cc(C(=O)N2CCN(c3cccc(Cl)c3)CC2)c(=O)c2cc(S(=O)(=O)N3CCOCC3)ccc21	none (no result: AmpC no deterg, SARS PLP yeast, Pf growth 48h, Pf growth 96h)
Cc1ccc(CC(CC(=O)Nc2cccc(C(F)(F)F)c2)C(=O)O)cc1 (configuration not stated)	Pf growth 96h 14.7µM
Cc1cc(C)c(N=Cc2c(O)c3ccccc3oc2=O)c(C)c1	AmpC detergent inconclusive, Pf growth 48h 10.4µM
Cc1ccccc1C(=O)N=c1c(C#N)cc2c(=O)n3cccc(C)c3nc2n1Cc1ccco1	Sm TGR inh inconclusive (no result: Pf growth 48h)
CN(Cc1ccco1)S(=O)(=O)c1nnc(NC(=O)c2ccc(F)cc2)s1	AmpC detergent inconclusive
Cc1ccc(-n2nnnc2SCC(=O)NCC2(N3CCOCC3)CCCCC2)c(C)c1	Pf growth 48h 13µM, Pf growth 96h inconclusive
CC(=O)CCc1oc2c([N+](=O)[O-])cccc2c1-c1ccc(C)o1	Sm TGR inh 11µM
CCOc1ccc(NC(=O)C2CCN(S(=O)(=O)c3c(C)noc3/C=C/c3ccco3)CC2)cc1	none (no result: AmpC no deterg, SARS PLP yeast, Pf growth 48h, Pf growth 96h)
Cc1cccc(C)c1NC(=O)C1(N(Cc2ccco2)C(=O)c2ccccn2)CCCC1	AmpC detergent inconclusive
CC1CC(C)CN(S(=O)(=O)c2ccc(NC(=O)CN3CCCCCC3)cc2)C1 (configuration not stated)	Pf growth 48h 7.4µM, Pf growth 96h inconclusive
COC(=O)c1ccc(CNC(=O)/C=C/c2cc([N+](=O)[O-])ccc2OC(F)F)cc1	none (no result: Pf growth 48h)
COc1cc2c(cc1OC)-c1cc(=Nc3c(C)cc(C)cc3C)n(C)c(=O)n1CC2	Pf growth 48h 0.67µM, Pf growth 96h 0.76µM (no result: AmpC no deterg, AmpC detergent, Sm TGR inh, SARS PLP yeast)
CCOc1ccc(CCNC(=O)CN2C(=O)c3cccnc3Oc3ccc(Cl)cc32)cc1	Pf growth 48h inconclusive, Pf growth 96h inconclusive
CCCCn1c(=O)c2oc3ccccc3c2n(Cc2ccc(OC)cc2)c1=O	none (no result: AmpC no deterg, SARS PLP yeast, Pf growth 48h, Pf growth 96h)
COc1ccc(Cn2c(O)c(C=Nc3ccc(C)cc3)c3ccccc3c2=O)cc1	none
CC(=O)c1cccc(NC(=O)c2ccc3nc(C(C)C)oc3c2)c1	none (no result: AmpC no deterg, SARS PLP yeast, Pf growth 48h, Pf growth 96h)
CCN1CCN(C(=O)/C=C/c2ccc(C)o2)CC1	AmpC detergent inconclusive, Sm TGR inh inconclusive
COc1ccccc1C(=O)O/N=C(/c1ccncc1)c1ccc([N+](=O)[O-])cc1	Pf growth 48h inconclusive, Pf growth 96h 5.2µM
CC1SC(c2ccc(F)cc2)N(CCc2ccccc2)C1=O (configuration not stated)	none
CC(=O)c1cnc2c(-c3ccccc3)c(-c3ccccc3)nn2c1C	Pf growth 96h inconclusive
COc1cccc(NC(=O)CSc2ncc3c(n2)-c2ccc(Cl)cc2N(C)S3(=O)=O)c1	none (no result: AmpC no deterg, SARS PLP yeast, Pf growth 48h, Pf growth 96h)
Cc1cccc(NC(=O)c2ccc(-n3cccn3)c([N+](=O)[O-])c2)c1	Sm TGR inh 40µM, Pf growth 96h inconclusive
COc1ccc2c(c1)c1c(c(=O)n(-c3ccccc3C)c(=O)n1CC(=O)N1CCCC1)n2C	none (no result: AmpC no deterg, SARS PLP yeast, Pf growth 48h, Pf growth 96h)
COc1cc(N/C(N)=N/c2nc(C)cc(C)n2)cc(OC)c1	AmpC detergent inconclusive, Pf growth 48h inconclusive, Pf growth 96h 10.4µM
CCOC(=O)c1ccccc1NC(=O)Cn1c(-c2nonc2N)nc2ccccc21	AmpC detergent inconclusive
CCCC(=O)NC(c1ccc(OC)c(OC)c1)c1cc(Cl)c2cccnc2c1O (configuration not stated)	Pf growth 48h 9.3µM, Pf growth 96h inconclusive (no result: Sm TGR inh)
COc1cccc(NC(=O)N[C@@H](Cc2ccccc2)C(=O)O)c1	AmpC no deterg 2.2µM, Pf growth 48h inconclusive
O=C(CCl)Nc1c[nH]c(=O)[nH]c1=O	AmpC detergent inconclusive, Sm TGR inh inconclusive, Pf growth 48h 1.65µM
N#CC1=C(N)NC(SCC(=O)c2ccc(Cl)cc2)=C(C#N)C12CCCC2	Pf growth 48h inconclusive (no result: Pf growth 96h)
COc1cccc(NC(=S)NCc2ccncc2)c1	Sm TGR inh inconclusive, Pf growth 96h 8.3µM
CCN(CC)S(=O)(=O)c1ccc(C)c(NC(=S)NC2CCCCC2)c1	AmpC detergent inconclusive, Pf growth 48h 15µM, Pf growth 96h inconclusive
COc1cc2c(cc1OC)C1O[C@](CCCCN3C(=O)c4ccccc4C3=O)(C2)Oc2c1c(=O)oc1ccc(F)cc21	Sm TGR inh 2.5µM, Pf growth 48h inconclusive
CS(=O)(=O)Nc1cccc(C2=NN(S(=O)(=O)c3ccc(F)cc3)C(c3cccs3)C2)c1 (configuration not stated)	Pf growth 96h inconclusive
COc1ccc(CCN(C)Cc2nc(-c3cnccn3)no2)cc1OC	none
COc1ccc(C(=O)NCCCc2nc3ccccc3n2Cc2cc(C)ccc2C)cc1OC	AmpC detergent inconclusive, Pf growth 48h 11.7µM, Pf growth 96h 10.4µM
C=CCn1cnc2c(c1=O)c1nc3ccccc3nc1n2-c1ccccc1	Pf growth 96h 5.9µM (no result: Pf growth 48h)
COCC1CCN(C(=O)c2ccc3oc(CCCc4ccccc4)nc3c2)C1 (configuration not stated)	Pf growth 96h 3.7µM
Cc1ccc2nc(C)cc(Nc3ccc([N+](=O)[O-])cc3)c2c1	Pf growth 48h 0.74µM, Pf growth 96h inconclusive
O=C(Nc1ccc(F)cc1F)c1cc2nc(-c3ccco3)cc(C(F)(F)Cl)n2n1	Sm TGR inh 50.1µM (no result: AmpC no deterg, SARS PLP yeast, Pf growth 48h, Pf growth 96h)
COc1ccccc1CN1C(=O)CN(C2CCCCCC2)C(=O)C1c1ccc(F)cc1 (configuration not stated)	Pf growth 48h inconclusive, Pf growth 96h 10µM

Source: PubChem BioAssay
